Measured values: PubChem BioAssay AID651612 (The Scripps Research Institute Molecular Screening Center, 2012)
Screen size: about 2,200 compounds; about 1,500 (68%) were called active. No stated cut-off is given here; in the data, active means inhibition above about 23%; inactive means the rest. The set was probably picked from earlier hits. A selection follows.

molecular target: Perilipin-5 (Homo sapiens) + 1-acylglycerol-3-phosphate O-acyltransferase ABHD5 (Homo sapiens) (UniProt Q00G26+Q8WTS1); assay: ABHD5-PLIN5 interaction inhibitors, confirmation, biochemical, luminescence (AID 651612); details: at 4 µM, stronger effect = higher value;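 further: 0% = DMSO vehicle wells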
Sequence (Q00G26 whole entry, looked up): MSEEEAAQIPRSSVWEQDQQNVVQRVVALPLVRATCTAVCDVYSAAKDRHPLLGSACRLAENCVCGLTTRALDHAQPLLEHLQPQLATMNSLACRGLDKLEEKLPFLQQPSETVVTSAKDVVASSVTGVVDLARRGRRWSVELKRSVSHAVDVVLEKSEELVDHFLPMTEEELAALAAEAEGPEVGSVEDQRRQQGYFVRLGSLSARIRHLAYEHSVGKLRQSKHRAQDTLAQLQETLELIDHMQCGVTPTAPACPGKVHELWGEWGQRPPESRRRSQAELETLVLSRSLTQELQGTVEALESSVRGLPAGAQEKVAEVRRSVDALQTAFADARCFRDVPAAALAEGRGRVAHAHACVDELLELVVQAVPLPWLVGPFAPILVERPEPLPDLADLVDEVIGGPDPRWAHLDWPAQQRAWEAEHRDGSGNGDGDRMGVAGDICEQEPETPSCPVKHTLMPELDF
Sequence (Q8WTS1 whole entry, looked up): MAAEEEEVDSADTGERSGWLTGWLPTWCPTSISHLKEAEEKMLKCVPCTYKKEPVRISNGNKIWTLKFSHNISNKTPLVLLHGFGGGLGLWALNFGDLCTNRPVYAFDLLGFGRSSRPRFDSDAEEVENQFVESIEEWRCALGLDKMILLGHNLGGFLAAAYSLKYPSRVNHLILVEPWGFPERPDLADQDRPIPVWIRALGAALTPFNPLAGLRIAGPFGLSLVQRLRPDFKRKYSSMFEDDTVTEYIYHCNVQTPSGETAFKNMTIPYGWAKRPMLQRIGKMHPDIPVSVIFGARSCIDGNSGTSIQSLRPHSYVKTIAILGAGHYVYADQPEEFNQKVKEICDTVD

inhibition, inactive:
CCN1/C(=C\c2ccc3ccccc3[n+]2CC)Sc2cc(C)ccc21 16.8%
CC1=CC(C)(C)Nc2ccc(OC(=O)C(Cc3ccccc3)N3C(=O)C4CCCCC4C3=O)cc21 (stereo unspecified) -3.56%
NC(=O)c1nsc(C(=O)N(CC(=O)NCc2ccc(F)cc2)Cc2ccco2)c1N 4.49%
O=C(NCCOCc1ccc(Cl)cc1)c1ncn[nH]1 6.41%
CN(C)CCCNC(=O)/C=C/c1ccc(OCc2c(F)cccc2Cl)cc1 10.8%
CCCOc1ccc(C(=O)C(CCC(CNCC)C(=O)c2ccc(OCCC)cc2)CNCC)cc1 (stereo unspecified) 19.7%
Nc1cccc(OCCCCCOc2cccc(N)c2)c1 3.48%
CC(=O)c1ccc(NC(=O)CCc2nnc3ccc(NCc4ccco4)nn23)cc1 9.27%
Cc1cccc(NC(=O)c2ccc3nsnc3c2)c1C 2.22%
O=C(Cn1nc(CNc2ccc(Cl)cc2)[n+]2c1CCCCC2)c1ccc(Cl)cc1 19.8%
Cc1nc2sc(C(c3ccco3)N3CCOCC3)c(O)n2n1 (stereo unspecified) 5.85%
COc1ccc(-n2cc(CNC3CCOCC3)c(-c3cccc(F)c3)n2)cc1 2.9%
CCc1ccc(NC(=O)CSc2nnc(-c3cnccn3)n2Cc2ccco2)cc1 19.6%
COc1ccc(CCNC(=O)c2nnc(CS(=O)(=O)c3ccccc3)o2)cc1OC 6.71%
O=C(c1cccnc1)N(c1cc2sc(=O)oc2c2ccccc12)S(=O)(=O)c1ccccc1 -3.41%
COC(=O)c1cnn2c(C(F)(F)F)cc(-c3ccco3)nc12 14%
C[C@@H](CN1CCC[C@H]1CN1C(N)=NC[C@@H]1Cc1ccccc1)N1C[C@@H](Cc2ccccc2)N(CCCC2CCCC2)C1=N 11.3%
OC(CNCC1CCCO1)Cn1c2ccc(Br)cc2c2cc(Br)ccc21 (stereo unspecified) 12.6%
CC1(Oc2ccccc2-c2ccno2)CCN(Cc2ccc(-c3ccccc3)o2)C1 (stereo unspecified) 16.2%
CCN(CC)CCN(C(=O)c1ccc2c(c1)CCCC2)c1nc2c(OC)cccc2s1 7.79%
Cc1ccn(C(CC(=O)c2ccc(Br)cc2)C(=O)O)n1 (stereo unspecified) 6%
COC(=O)c1nc(NC(=O)c2ccc(C(C)(C)C)cc2)n[nH]1 10.3%
Cc1c(CCOC(=O)CC23CC4CC(CC(C)(C4)C2)C3)sc[n+]1Cc1ccc([N+](=O)[O-])cc1 16.8%
CC(=O)N(c1ccc2oc(=O)sc2c1)S(=O)(=O)c1ccc(C)cc1 -52.7%
COc1ccc(N/C=C(\C2OC(=O)c3ccccc32)[N+](=O)[O-])cc1 (stereo unspecified) 9.16%
CCS(=O)(=O)Nc1ccc(C2=NN(S(=O)(=O)c3ccc(F)cc3)C(c3ccco3)C2)cc1 (stereo unspecified) 10.4%
COc1cccc2sc(N(CCCN(C)C)C(=O)C(c3ccccc3)c3ccccc3)nc12 18.3%
COC(=O)C1(C)NC(c2ccccc2OC)C2C(=O)N(c3ccccc3)C(=O)C21 (stereo unspecified) -5.37%
Cc1cc2c(c(=O)n1Cc1ccco1)C(c1ccccc1)C(C#N)=C(N)O2 (stereo unspecified) 19%
O=C(NNc1ccccn1)c1ccc(Cl)nc1 2.34%
COc1ccccc1C1/C(=C(/O)c2ccc(C)cc2)C(=O)C(=O)N1Cc1ccco1 (stereo unspecified) 2.17%
CC1Cc2ccccc2N1CC(=O)Nc1ccc(S(N)(=O)=O)cc1 (stereo unspecified) 7.58%
COc1ccc2sc(-c3ccccc3OC)c(-c3ccc(OCCN4CCCC4)cc3)c2c1 15.5%
O=c1[nH][nH]c2c1[C@H](c1ccc(Cl)cc1)O[C@H](CCc1ccccc1)C2 2.53%
CC1(C(=O)NCc2cccc3ccccc23)CCN1Cc1ccc(-c2ccccc2)o1 (stereo unspecified) 16.1%

inhibition, active:
O=C1C=C(c2ccc(Cl)cc2)C(=O)N1Nc1ccccc1 102%
CCN1CCC(O)(/C=C/c2ccc(C)cc2)C(C(=O)/C=C/c2ccc(C)cc2)C1 (stereo unspecified) 90.5%
Cc1cc(C)c(NC(=O)C[N+](C)(C)CC(O)COc2cccc3ccccc23)c(C)c1 (stereo unspecified) 22.2%
Cc1cccc(C=CC(=O)c2ccc(Cl)cc2)c1 84.9%
Cc1cccc(NC(=O)c2nc(S(=O)(=O)Cc3ccccc3)ncc2Cl)c1 90.7%
O=C(Nc1ccccc1)c1nnsc1S(=O)(=O)c1ccc(Cl)cc1 64.1%
Cc1cccc(CS(=O)(=O)c2ncc(Cl)c(C(=O)Nc3ccc(F)cc3)n2)c1 82.7%
Cc1nc(-c2ccccc2)sc1C(=O)/C=C/c1ccccc1 81.5%
Cc1cccc(C)c1NC(=O)C(c1ccc(C(F)(F)F)cc1)n1c(=O)c(-c2ccco2)nc2ccccc21 (stereo unspecified) 80.6%
O=C(CCl)Nc1ccc(Sc2ccc(NC(=O)CCl)cc2)cc1 40.2%
COc1ccc(C(C[N+](=O)[O-])n2nc(C)cc2C)cc1 (stereo unspecified) 62.2%
CC(C)(C)C1C/C(=C/c2ccco2)C(=O)/C(=C/c2ccco2)C1 (stereo unspecified) 77.8%
O=c1[nH]c(/C=C\c2cccc(C(F)(F)F)c2)nc(O)c1[N+](=O)[O-] 83.9%
CCCCOC(=O)CNc1nnc(SCC(=O)OCC)[nH]c1=O 69.3%
C=C1C(=O)[C@]23C[C@H]1CCC2[C@@]1(C)C(C[C@@H]3O)[C@](C)(C(=O)O)CC[C@@H]1O (stereo partly specified) 34.6%
Cc1ccc(NC(=O)Cn2sc3ccccc3c2=O)cc1 74%
C=C(C)C(=O)O[C@H]1C/C(C)=C\C(=O)/C=C(\C)[C@H](O)[C@@H]2OC(=O)C(=C)[C@@H]21 45.7%
CSc1nnc(NC(=O)c2nc(S(=O)(=O)Cc3ccc(C)cc3)ncc2Cl)s1 79.6%
Cc1nnnn1/C(=C\c1ccccc1)C(=O)OCC(=O)N1CC2(C)CC1CC(C)(C)C2 (stereo unspecified) 54.9%
O=C1C=CC(=O)N1c1ccc(N2CCCCC2)cc1 36.2%
COc1ccccc1-n1nnnc1S(=O)(=O)Cc1ccc(Cl)cc1 49.7%
O=C(N/N=C/C=C/c1ccco1)c1cccs1 40.2%
O=C(/C(=C/c1cccc(Cl)c1)c1nc2ccccc2[nH]1)c1ccccc1 98.9%
COc1ccc(CNC(=O)/C(C#N)=C/c2cccc(OC)c2OC)cc1 56.6%
O=C(O)c1ccc2c(c1)C(=O)N(c1ccc(/C=C/C(=O)c3ccccc3)cc1)C2=O 94.7%
CC1=CC(C)(C)Nc2ccc(OC(=O)CN3C(=O)C4CCCCC4C3=O)cc21 (stereo unspecified) 83.2%
COc1ccc2c(c1)c(=Cc1ccc(N(C)C)cc1)c1cc(-c3ccccc3)[n+](C)n12 28.5%
C[C@@H]1C[C@@H]2O[C@H]2/C=C\C=C\C(=O)Cc2c(Cl)c(O)cc(O)c2C(=O)O1 53.1%
Cc1cccc(C)c1NC(=O)C(c1cccc2ccccc12)n1c(=O)c(-c2ccco2)nc2ccccc21 (stereo unspecified) 53%
O=C1C(Cl)=C(Oc2ccccc2)C(=O)c2ccccc21 85.3%
Cc1ccc(-n2nc(-c3ccco3)cc2C(=O)NCc2cccnc2)cc1 38.1%
O=C(/C=C/c1ccc(Cl)cc1Cl)c1cccnc1 98.6%
Cc1csc(NC(=O)NC2(C(F)(F)F)Oc3ccccc3O2)n1 92.4%
CC1(C)CCSC(/C=C/c2ccccc2)=N1 77.3%
COCCN(CCOC)c1nc(N)c2c(N)nc3c(c2c1C#N)CC(=O)N3Cc1ccc(Cl)cc1 32.1%
O=C1/C(=C\c2ccc(O)cc2)CCC1CNc1ccc(Cl)cc1 (stereo unspecified) 25.6%
Cc1ccc(Cc2c(-c3ccco3)nc3ccc(Cl)cn23)cc1 32.4%
Cc1ccc(NC(=O)c2cc(-c3ccc(C)o3)nc3ccccc23)nc1 24%
COc1ccc(-c2cc(C(F)(F)F)nc(S(C)(=O)=O)n2)cc1OC 52.6%
CCOC(=O)C(=Cc1ccccc1OC)C(=O)OCC 60.3%
COC(C/C=C/C(=O)[C@@H](C)OCc1ccccc1)OC 41.6%
O=C1/C(=C\c2ccc([N+](=O)[O-])cc2)CS(=O)(=O)C/C1=C/c1ccc([N+](=O)[O-])cc1 103%
COC(=O)/C=C\C(=O)Nc1cccc([N+](=O)[O-])c1 83.5%
O=C(Nc1nc(-c2ccco2)c(-c2ccco2)s1)c1ccco1 60.6%
CCOC(=O)C(=Cc1ccccc1)C(=O)c1ccccc1 98.5%
Cc1ccc(SC(CC(=O)c2ccc(C(C)(C)C)cc2)C(=O)O)cc1 (stereo unspecified) 36.4%
Cc1cc(C)nc(S/C=C/C(=O)c2ccccc2)n1 96.8%
O=[N+]([O-])c1c(NCCO)cc(Sc2nc3ccccc3s2)c2nonc12 51.7%
Cc1ccc2nc(-c3ccco3)c(Cc3cccc(Cl)c3)n2c1 26.5%
O=C(/C=C/c1ccc(Cl)c([N+](=O)[O-])c1)c1ccc(O)cc1 90.2%
Cc1[nH]c(=O)c(C(=O)/C=C/c2ccccc2)c2c1CCCC2 56.5%
Cc1ccc(CS(=O)(=O)c2ncc(Cl)c(C(=O)Nc3nnc(C)s3)n2)cc1 79.9%
CCC(C(=O)OCCN(CC)CC)c1ccccc1 (stereo unspecified) 79.4%
O=[N+]([O-])/C=C/c1ccc2c(ccn2Cc2ccccc2)c1 103%
CC(=O)Nc1ccc(C=CC(=O)c2ccc([N+](=O)[O-])cc2)cc1 84.1%
Cn1sc(=O)c2cc(S(=O)(=O)NC3CC3)ccc21 34.2%
Cc1cccc(C)c1NC(=O)C(Cl)C(=O)c1ccccc1 (stereo unspecified) 68.9%
CCN(CCCNC(=O)c1ccc2c(c1)NC(=O)CN2C)c1cccc(C)c1 50.9%
COc1ccc(/C=C/C(=O)c2ccc(NS(=O)(=O)c3ccc(C)cc3)cc2)cc1O 55.4%
Cc1cc(-c2n[nH]c(=S)n2/N=C/C(Br)=C/c2ccccc2)n[nH]1 63%
COc1ccc2c(c1OC)C(=O)OC2Nc1nc(-c2ccccc2)cs1 (stereo unspecified) 61.3%
CN1CCC[C@@H]1CCO[C@](C)(c1ccccc1)c1ccc(Cl)cc1 27.9%
O=C(NC1CCCCC1)C(c1cc2ccccc2o1)n1c(=O)c(-c2ccco2)nc2ccccc21 (stereo unspecified) 80.4%
CCn1c(SC)nc(O)c(C(c2ccc(OC)c(O)c2)c2c(O)nc(SC)n(CC)c2=O)c1=O 62%
c1ccc(CCC2=NCCn3cccc32)cc1 28.8%
O=C(CCN1CCc2ccccc2C(O)(c2ccccc2)C1)c1ccc2c(c1)OCCO2 (stereo unspecified) 51.6%
N#Cc1ccc(C(C(=O)NCc2ccccc2)n2c(=O)c(-c3ccco3)nc3ccccc32)cc1 (stereo unspecified) 91.9%
O=C(NNc1c2ccccc2nc2ccccc12)c1cc2ccccc2cc1O 35.2%
O=C(Nc1ccccc1Cl)/C(Cl)=C(\Cl)S(=O)c1ccccc1 (stereo unspecified) 101%
O=C(/C=C(O)/C=C/c1ccc(O)cc1)/C=C/c1ccc(O)cc1 63.4%
N#Cc1ccccc1S(=O)(=O)N1CCN(Cc2c(O)ccc3ccccc23)CC1 53%
